Assay [1] is described as follows: qHTS of pediatric cancer cell lines to identify multiple opportunities for drug repurposing: Confirmatory screen for DAOY cells (AID 1347114). Further: nearly all actives have a fitted effect of over 65% in size. The note with it: DAOY medulloblastoma cells viability, cytotoxicity qHTS; series mostly up to 45.9 µM. The method, boiled down:
(§1)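 Viability measured as metabolically active cells via CellTiter-Glo luminescence following 48 hours of compound exposure, 11-point dilutions in confirmatory testing. 500-1,000 cells/well plated 5 hours before dosing; controls were DMSO and 2.3 µM bortezomib.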
In general terms: qHTS replaces the single test concentration by a dilution series.

Assay [2] can be described thus: qHTS of pediatric cancer cell lines to identify multiple opportunities for drug repurposing: Confirmatory screen for SJ-GBM2 cells (AID 1347116). Further: nearly all actives have a fitted effect of over 60% in size. The note with it: SJ-GBM2 glioblastoma cells, viability; series mostly up to 45.9 µM. In outline: as §1
A short description of assay [3]: qHTS of pediatric cancer cell lines to identify multiple opportunities for drug repurposing: Confirmatory screen for BT-37 cells (AID 1347117). Further: nearly all actives have a fitted effect of over 55% in size. Particulars: BT-37 pediatric cancer cells, viability; activity change, negative = cytotoxic: at 45.9 µM (top of the series). In outline:
(§2)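 Cells (500-1,000/well) rested 5 h, then received compounds for 48 h; metabolically active cells were measured by CellTiter-Glo luminescence. Final concentrations spanned up to 46 µM (MIPE, 11-point) or 0.59 nM-46 µM (NPC, 8-point) in primary screens, 11-point in follow-ups.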

Assay [4] can be described thus: qHTS of pediatric cancer cell lines to identify multiple opportunities for drug repurposing: Confirmatory screen for TC32 cells (AID 1347118).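 Further: cells exposed to compound for 48 h before the read; nearly all actives have a fitted effect of over 65% in size.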 Particulars: TC32 Ewing sarcoma cells viability qHTS; series mostly up to 45.9 µM. In outline:
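Luminescent ATP read-out (CellTiter-Glo) of metabolically active TC32 cells after 48 h exposure. Concentration-response curves came from 11-point (MIPE, 0.78 nM–46 µM) or 8-point (NPC, 0.59 nM–46 µM) primary titrations; follow-up used 11 points.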

The nature of assay [5]: qHTS of pediatric cancer cell lines to identify multiple opportunities for drug repurposing: Confirmatory screen for MG 63 (6-TG R) cells (AID 1347119). Further: nearly all actives have a fitted effect of over 55% in size. Particulars: MG-63 (6-TG resistant) osteosarcoma viability; series mostly up to 45.9 µM. In outline: as §2
A short description of assay [6]: qHTS of pediatric cancer cell lines to identify multiple opportunities for drug repurposing: Confirmatory screen for control Hh wild type fibroblast cells (AID 1347121). Further: nearly all actives have a fitted effect of over 70% in size. The note with it: viability qHTS; series mostly up to 45.9 µM. In outline: as §2
Assay [7] is described as follows: qHTS of pediatric cancer cell lines to identify multiple opportunities for drug repurposing: Confirmatory screen for U-2 OS cells (AID 1347122). Further: nearly all actives have a fitted effect of over 65% in size. The note with it: U-2 OS osteosarcoma cell viability; series mostly up to 45.9 µM. The method, boiled down:
as §2

Assay [8] is described as follows: qHTS of pediatric cancer cell lines to identify multiple opportunities for drug repurposing: Confirmatory screen for RD cells (AID 1347124).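 Further: cells exposed to compound for 48 h before viability readout; nearly all actives have a fitted effect of over 65% in size.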 The note with it: RD rhabdomyosarcoma cell viability; series mostly up to 45.9 µM. The method, boiled down:
as §2

Assay [9] in a line: qHTS of pediatric cancer cell lines to identify multiple opportunities for drug repurposing: Confirmatory screen for Rh41 cells (AID 1347123).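 Further: 48 h compound exposure; nearly all actives have a fitted effect of over 60% in size.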 The note with it: Rh41 rhabdomyosarcoma cells, viability/cytotoxicity qHTS; series mostly up to 45.9 µM. In outline: as §2
Assay [10] in a line: qHTS of pediatric cancer cell lines to identify multiple opportunities for drug repurposing: Confirmatory screen for NB-EBc1 cells (AID 1347115).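 Further: cells exposed to compound for 48 h before the viability read; nearly all actives have a fitted effect of over 45% in size.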 Particulars: NB-EBc1 neuroblastoma cells, viability (cytotoxicity); series mostly up to 45.9 µM. The method, boiled down: as §2

Inconclusive results are not listed. Activity calls are given as the source filed them. The call rests on the fitted dose curve; in most records, active means well fitted curve in the direction sought with a large enough effect; inconclusive means small, poorly fitted or top-dose-only effect, or another doubt; inactive means no such curve, though single readings can be large; an effect the other way counts as inactive or inconclusive. Non-standard residues stand in square brackets, D forms with d. Residues, ends and D or L forms follow the SMILES beside them. *: point of attachment. Nva = CCC[C@H](N)C(=O)O; Cbz = O=C(OCc1ccccc1)*
Potency means the concentration at half of the fitted maximal effect.

On to `O=C(C=CC=Cc1ccc2c(c1)OCO2)N1CCCCC1`, for which the Potency result in [1], in assay [2], in [3], in assay [5], in assay [6] and in assay [7] was “inactive” throughout. The Potency entry in assay [8] is “inactive”. In assay [4], the Potency is 10.4 µM (active).

For `CCC(C=C[C@@H]1OC(=O)C=C[C@H]1C)=C[C@H](C)CC=CC(C)=C[C@@H](C)C(=O)[C@@H](C)[C@H](O)[C@@H](C)CC(C)=CC(=O)O`, the Potency in [1] is 0.0128 µM (active); in assay [3] it was 0.0057 µM (active); in assay [4] it was 0.0144 µM (active); in assay [7], 0.0091 µM (active); in assay [9] it was 0.0128 µM (active); in assay [8], 0.0128 µM (active).

As for `COC[C@H](NC(=O)c1cnc(C)s1)C(=O)N[C@@H](COC)C(=O)N[C@@H](Cc1ccccc1)C(=O)[C@@]1(C)CO1`, the Potency was 0.104 µM (active) in assay [1]; 0.131 µM (active) in assay [2]; 0.165 µM (active) in [3]; 0.165 µM (active) in [4]; 0.0928 µM (active) in assay [5]; 0.329 µM (active) in assay [7]. Also, the figures for the Potency in [9] and in [8] were 0.0465 µM (active) and 0.0827 µM (active), respectively. Moreover, the Potency result in assay [6] was “inactive”.

Take `Cn1cc(CNCC2CCN(c3ncc(C(=O)NO)cn3)CC2)c2ccccc21`: the Potency is 0.261 µM (active) in assay [1]; 0.208 µM (active) in [2]; 0.131 µM (active) in assay [5]; 1.31 µM (active) in assay [6]; 0.208 µM (active) in assay [7]; 0.0329 µM (active) in [9]. In assay [8], the Potency is 0.329 µM (active).

Take `CC(C)C[C@H](NC(=O)CNC(=O)c1cc(Cl)ccc1Cl)B1OC(=O)CC(CC(=O)O)(C(=O)O)O1` (stereo partly drawn): the Potency was 0.165 µM (active) in assay [1]; 0.147 µM (active) in assay [2]; 0.522 µM (active) in [3]; 0.465 µM (active) in assay [4]; 16.5 µM (active) in assay [6]; 0.827 µM (active) in [7]. The Potency in assay [8] is 0.414 µM (active).

For the molecule `O=S(=O)(O)CCSSCCS(=O)(=O)O`, the Potency entry in assay [1], in assay [10], in [2], in [3], in assay [4] and in assay [5] was “inactive” throughout. The Potency result in [6], in [7], in assay [9] and in assay [8] was “inactive” each time.

As for `N#CNC(=NCCCCCCOc1ccc(Cl)cc1)Nc1ccncc1`, the Potency in assay [1] is 0.165 µM (active); in assay [2], 0.0414 µM (active); in assay [3], 0.0185 µM (active); in [4], 0.0041 µM (active); in [7], 0.293 µM (active); in [9] it was 0.0165 µM (active). For the same molecule, in assay [8], the Potency is 0.0369 µM (active).

`COc1ccc(S(=O)(=O)Nc2cccnc2Nc2ccc(O)cc2)cc1`: the Potency in assay [1] was 0.369 µM (active); in assay [10], 2.33 µM (active); in assay [3], 1.31 µM (active); in assay [4], 0.737 µM (active); in assay [5] it was 0.465 µM (active); in [7], 0.827 µM (active). Also, the Potency in [8] is 0.928 µM (active). The Potency result in assay [6] is “inactive”.

For the molecule `Cc1[nH]c(C=C2C(=O)Nc3ccccc32)c(C)c1CCC(=O)O`, the Potency entry in assay [1], in assay [10], in [3], in assay [4], in [5] and in [6] was “inactive” in each case. Besides, the Potency result in [7] and in assay [8] was “inactive” each time.

Take `O=C1NC(=O)[C@@H](c2cn3c4c(cccc24)CCC3)[C@H]1c1c[nH]c2ccccc12`: the Potency in assay [1] is 2.08 µM (active); in assay [3], 1.85 µM (active); in assay [4], 0.827 µM (active); in [5] it was 1.17 µM (active); in [7], 1.17 µM (active).

For `CCC[C@@H](C=O)NC(=O)[C@H](CC(C)C)NC(=O)[C@H](CC(C)C)NC(=O)OCc1ccccc1` (Cbz-Leu-Leu-[Nva]-aldehyde), the Potency was 1.17 µM (active) in assay [1]; 2.08 µM (active) in assay [2]; 1.17 µM (active) in assay [3]; 1.47 µM (active) in assay [4]; 0.827 µM (active) in assay [5]; 7.37 µM (active) in assay [6]. The values for the Potency in assay [7], in [9] and in [8] were 2.61 µM (active), 1.04 µM (active) and 1.31 µM (active), respectively.

For `CC(C=CC1=C(C)CCCC1(C)C)=CC=CC(C)=CC(=O)Nc1ccc(O)cc1`, the Potency in assay [1] is 33.9 µM (active); in assay [2], 2.4 µM (active); in assay [3], 38 µM (active); in assay [4] it was 2.14 µM (active); in assay [5], 42.7 µM (active); in assay [7], 12 µM (active).

As for `C#CCC(Cc1cnc2nc(N)nc(N)c2n1)c1ccc(C(=O)N[C@@H](CCC(=O)O)C(=O)O)cc1` (stereo partly drawn), the Potency was 0.117 µM (active) in assay [1], 0.369 µM (active) in [10], 0.0414 µM (active) in assay [4] and 0.233 µM (active) in assay [8]. The Potency entry in assay [5] and in assay [6] was “inactive” in each case.

For `CC(C)C[C@@H](C=O)NC(=O)[C@H](CC(C)C)NC(=O)[C@H](CC(C)C)NC(=O)OCc1ccccc1` (Cbz-Leu-Leu-Leu-aldehyde), the Potency is 0.737 µM (active) in assay [1]; 1.47 µM (active) in [10]; 1.04 µM (active) in [2]; 0.585 µM (active) in assay [3]; 0.827 µM (active) in [4]; 0.585 µM (active) in [5]. Also, the results for the Potency in assay [6], in [7] and in assay [8] were 5.85 µM (active), 2.08 µM (active) and 0.657 µM (active), respectively.

For `COc1ccc(C[C@@H](C)[C@@H](C)Cc2ccc(OC)c(OC)c2)cc1OC`, the results for the Potency in [1], in assay [4] and in [5] were 11.7 µM (active), 4.14 µM (active) and 9.27 µM (active), respectively. Also, the Potency result in [2] and in assay [7] was “inactive” each time.

For the molecule `COc1cc2c(cc1OC)[C@@H]1C(=O)c3ccc4c(c3O[C@@H]1CO2)C=CC(C)(C)O4`, the Potency in assay [1] is 0.185 µM (active); in assay [10], 0.827 µM (active); in [3] it was 2.08 µM (active); in assay [5] it was 0.104 µM (active); in assay [6], 0.293 µM (active); in assay [7], 0.329 µM (active). Further, the Potency in [9] is 13.1 µM (active).

Regarding `CC(=O)[C@]1(O)Cc2c(O)c3c(c(O)c2[C@@H](O[C@H]2C[C@H](N)[C@@H](O)[C@H](C)O2)C1)C(=O)c1ccccc1C3=O`, the Potency in assay [1] is 2.08 µM (active); in assay [2], 0.369 µM (active); in assay [3], 0.329 µM (active); in [4] it was 0.293 µM (active); in assay [7] it was 1.31 µM (active); in assay [8], 0.737 µM (active).

For the origin of these results see PubChem BioAssay (NCATS).
